The results in this text go back to PubChem BioAssay (Tox21).

“And” between values parts separate entries of the source, which are not always exact repeats. Equal entries are not always repeated. Values without a mark were called inactive. Records with an inconclusive call do not appear. The source made the active and inactive calls. Calls follow the shape of the dose curve; as a rule, active = well fitted curve in the direction sought with a large enough effect in the repeat runs; inconclusive = weak or mixed curves; inactive = no such curve, though single readings can be large; an effect the other way counts as inactive or inconclusive.

The nature of experiment [1]: Caspase-3/7 induction in HepG2 cells by small molecules, qHTS assay (AID 1346978). Also: nearly all actives have a fitted effect of over 15% in size. Also: potency is read from the fitted curve at half-maximal effect. The gist of the method:
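Wild-type HepG2 cells, 2,000/well, settled 5 hr at 37 C and 5% CO2, then compound-treated for 17 hr; caspase-3/7 activity read by luminescent Caspase-Glo 3/7 after 30 min at room temperature.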
(qHTS replaces the single test concentration by a dilution series.)

The nature of experiment [2]: Caspase-3/7 induction in CHO-K1 cells by small molecules, qHTS cell viability counter screen (AID 1346979). Also: nearly all actives have a fitted effect of over 35% in size. Also: potency is read from the fitted curve at half-maximal effect. The gist of the method:
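Wild-type CHO-K1 cells (1,500/well) treated with compound after 5 h plating; after 16 h at 37C, viability read as CellTiter-Fluor fluorescence following 1 h reagent incubation, in the same wells as the caspase read.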

A short description of experiment [3]: Caspase-3/7 induction in CHO-K1 cells by small molecules, qHTS assay (AID 1346980). Also: nearly all actives have a fitted effect of over 15% in size. Also: potency is read from the fitted curve at half-maximal effect. The method in brief:
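Wild-type CHO-K1 cells exposed to compounds for 17hr at 37 C, 5% CO2. Caspase-3/7 activity then measured by Caspase-Glo 3/7 luminescence after 30min at room temperature.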

The nature of experiment [4]: Caspase-3/7 induction in HepG2 cells by small molecules, qHTS cell viability counter screen (AID 1346981). Also: series mostly up to about 92 µM; nearly all actives have a fitted effect of over 30% in size. The method in brief: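 Fluorescence read-out of live-cell protease activity (CellTiter-Fluor) after 1 hr with reagent. This was measured in the same wells as the caspase-3/7 luminescence, on HepG2 cells exposed to DMSO-dissolved compounds for 16 hr at 37 C.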
The target of experiment [5] is Nuclear receptor subfamily 1 group I member 2 (Homo sapiens) (UniProt O75469). The experiment in a line: Human pregnane X receptor (PXR) small molecule agonists, qHTS assay (AID 1346982). Also: nearly all actives have a fitted effect of over 35% in size. Also: potency is read from the fitted curve at half-maximal effect. The method in brief: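 HepG2 PXR-Luc reporter line, 5% charcoal-stripped FBS; 5 hr pre-incubation, compound (DMSO) 24 hr at 37 C/5% CO2; ONE-Glo 30 min RT; luminescence read-out.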

Experiment [6] has as its target Cytochrome P450 2D6 (Homo sapiens) (UniProt P10635). The experiment in a line: Cytochrome P450 Family 2 Subfamily D Member 6 (CYP2D6) small molecule antagonists: luciferase reporter qHTS assay (AID 1671196). Also: series mostly up to about 120 µM; nearly all actives have a fitted effect of over 50% in size. The method in brief:
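Luminogenic proluciferin substrate, CYP2D6 enzyme; 10 min RT preincubation with compound, NADPH regeneration system added, 1 h RT. Stop/detection reagent, 20 min RT, luminescence read (RLU). Signal proportional to CYP activity.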
For orientation: In a reporter assay the amount or activity of a reporter protein is the signal.

The target in experiment [7] is Cytochrome P450 2C19 (Homo sapiens) (UniProt P33261). The experiment in a line: Cytochrome P450 Family 2 Subfamily C Member 19 (CYP2C19) small molecule antagonists: luciferase reporter qHTS assay (AID 1671197). Also: nearly all actives have a fitted effect of over 65% in size. Also: potency is read from the fitted curve at half-maximal effect. The gist of the method: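 Light output is proportional to CYP2C19 activity: proluciferin substrate is converted to luciferin, then detected by a luciferin detection reagent that also stops the 1 h, 37C NADPH-driven reaction. Ketoconazole serves as positive control.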

In experiment [8] the target is Cytochrome P450 2C9 (Homo sapiens) (UniProt P11712). The experiment in a line: Cytochrome P450 Family 2 Subfamily C Member 9 (CYP2C9) small molecule antagonists: luciferase reporter qHTS assay (AID 1671198). Also: nearly all actives have a fitted effect of over 50% in size. Also: potency is read from the fitted curve at half-maximal effect. The method in brief: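 P450-Glo proluciferin substrate with CYP2C9 enzyme; 10 min RT preincubation, then NADPH regeneration 1 h at 37C; luciferin detection reagent 20 min RT, luminescence in relative luminescence units.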

Experiment [9] has as its target Cytochrome P450 1A2 (Homo sapiens) (UniProt P05177). The experiment in a line: Cytochrome P450 Family 1 Subfamily A Member 2 (CYP1A2) small molecule antagonists: luciferase reporter qHTS assay (AID 1671199). Also: nearly all actives have a fitted effect of over 50% in size. Also: potency is read from the fitted curve at half-maximal effect. The gist of the method: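 Luminescence readout (relative luminescence units) after luciferin detection reagent, 20 min RT. Preceded by 1 h room-temperature CYP1A2 reaction with NADPH regeneration solution following 10 min compound preincubation with enzyme and proluciferin substrate. Furafylline positive control.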

Experiment [10] concerns the target Voltage-gated inwardly rectifying potassium channel KCNH2 (Homo sapiens) (UniProt Q12809). Put plainly: Human Ether-a-go-go-Related Gene (hERG) channel small molecule antagonists: fluorescence cell-based qHTS assay (AID 1671200).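 Also: hERG-expressing U2OS cells given a thallium stimulus after FluxOR II dye loading; series mostly up to about 77 µM; nearly all actives have a fitted effect of over 50% in size.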 The gist of the method:
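hERG-U2OS cells plated overnight at 37 C, loaded with FluxOR II dye 1 h at RT in dark; after 10 min, thallium stimulus added. Fluorescence (480/540 nm) read kinetically for 2 min at 1 s intervals.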

The target in experiment [11] is Cytochrome P450 3A4 (Homo sapiens) (UniProt P08684). The experiment in a line: Cytochrome P450 Family 3 Subfamily A Member 4 (CYP3A4) small molecule antagonists: luciferase reporter qHTS assay (AID 1671201). Also: nearly all actives have a fitted effect of over 50% in size. Also: potency is read from the fitted curve at half-maximal effect. The method in brief:
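P450-Glo CYP3A4 luminescent assay: compounds preincubated 10 min at room temperature with enzyme and proluciferin substrate, NADPH regeneration added, 1 h room-temperature reaction, stopped with luciferin detection reagent; luminescence read after 20 min. Ketoconazole positive control.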

For experiment [12], the target named is Nuclear receptor subfamily 1 group I member 2 (Rattus norvegicus) (UniProt Q9R1A7). Put plainly: Rat pregnane X receptor (rPXR) activation by small molecules, qHTS assay (AID 1346983). Also: nearly all actives have a fitted effect of over 20% in size. The settings on record: rPXR luciferase reporter cells, One-Glo luminescence, 24 h; max activation: hits give high values. The method in brief:
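Cell-based rPXR activation assay: rPXR cells, 2,000 per well, rested 5hr at 37 C, then exposed to compounds in DMSO for 24 hr at 37 C. Luciferase activity read by One-Glo luminescence after 30 min at room temperature.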

In experiment [13] the target is Nuclear receptor subfamily 1 group I member 2 (Homo sapiens) (UniProt O75469). Put plainly: CYP3A4 induction through human pregnane X receptor (PXR) by small molecules, qHTS assay (AID 1346984). Also: nearly all actives have a fitted effect of over 40% in size. The method in brief:
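HepG2-derived DPX-2 line carrying PXR plus a CYP3A4-promoter luciferase reporter; cells plated 5 hr, compound-exposed 24 hr at 37C. CYP3A4 activity probed with 3uM (final) Luciferin-IPA for 3hr, then luciferase read after One-Glo.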

The target is the same in experiment [14]. The experiment in a line: Human pregnane X receptor (PXR) activation by small molecules, qHTS assay (AID 1346985). Also: nearly all actives have a fitted effect of over 40% in size. The gist of the method: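 DPX-2 cells (HepG2 co-transfected with a PXR response element and a CYP3A4-promoter luciferase construct) were seeded at 2,000 per well, rested 5 hr at 37C, then exposed to DMSO-dissolved compounds for 24 hr. Activation was read as luciferase luminescence.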
% is scaled to controls: 0 for no effect and ±100 for the full control effect.

Cytochrome P450 2D6 (Homo sapiens), sequence (P10635 whole entry, looked up): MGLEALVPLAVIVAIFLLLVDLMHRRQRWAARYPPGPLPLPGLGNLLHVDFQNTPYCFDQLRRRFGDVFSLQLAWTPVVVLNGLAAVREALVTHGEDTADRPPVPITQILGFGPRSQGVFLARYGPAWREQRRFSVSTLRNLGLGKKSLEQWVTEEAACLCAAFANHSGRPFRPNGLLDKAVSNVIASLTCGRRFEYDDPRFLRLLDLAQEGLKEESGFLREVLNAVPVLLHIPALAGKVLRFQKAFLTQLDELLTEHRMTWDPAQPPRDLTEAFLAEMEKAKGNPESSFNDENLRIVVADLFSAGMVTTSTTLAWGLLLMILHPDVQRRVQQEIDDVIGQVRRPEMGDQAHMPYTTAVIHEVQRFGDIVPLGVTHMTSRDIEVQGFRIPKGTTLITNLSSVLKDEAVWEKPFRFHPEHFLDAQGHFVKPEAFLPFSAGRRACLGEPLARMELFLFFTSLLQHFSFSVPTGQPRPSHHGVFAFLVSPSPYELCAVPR
Voltage-gated inwardly rectifying potassium channel KCNH2 (Homo sapiens), sequence (Q12809 whole entry, looked up): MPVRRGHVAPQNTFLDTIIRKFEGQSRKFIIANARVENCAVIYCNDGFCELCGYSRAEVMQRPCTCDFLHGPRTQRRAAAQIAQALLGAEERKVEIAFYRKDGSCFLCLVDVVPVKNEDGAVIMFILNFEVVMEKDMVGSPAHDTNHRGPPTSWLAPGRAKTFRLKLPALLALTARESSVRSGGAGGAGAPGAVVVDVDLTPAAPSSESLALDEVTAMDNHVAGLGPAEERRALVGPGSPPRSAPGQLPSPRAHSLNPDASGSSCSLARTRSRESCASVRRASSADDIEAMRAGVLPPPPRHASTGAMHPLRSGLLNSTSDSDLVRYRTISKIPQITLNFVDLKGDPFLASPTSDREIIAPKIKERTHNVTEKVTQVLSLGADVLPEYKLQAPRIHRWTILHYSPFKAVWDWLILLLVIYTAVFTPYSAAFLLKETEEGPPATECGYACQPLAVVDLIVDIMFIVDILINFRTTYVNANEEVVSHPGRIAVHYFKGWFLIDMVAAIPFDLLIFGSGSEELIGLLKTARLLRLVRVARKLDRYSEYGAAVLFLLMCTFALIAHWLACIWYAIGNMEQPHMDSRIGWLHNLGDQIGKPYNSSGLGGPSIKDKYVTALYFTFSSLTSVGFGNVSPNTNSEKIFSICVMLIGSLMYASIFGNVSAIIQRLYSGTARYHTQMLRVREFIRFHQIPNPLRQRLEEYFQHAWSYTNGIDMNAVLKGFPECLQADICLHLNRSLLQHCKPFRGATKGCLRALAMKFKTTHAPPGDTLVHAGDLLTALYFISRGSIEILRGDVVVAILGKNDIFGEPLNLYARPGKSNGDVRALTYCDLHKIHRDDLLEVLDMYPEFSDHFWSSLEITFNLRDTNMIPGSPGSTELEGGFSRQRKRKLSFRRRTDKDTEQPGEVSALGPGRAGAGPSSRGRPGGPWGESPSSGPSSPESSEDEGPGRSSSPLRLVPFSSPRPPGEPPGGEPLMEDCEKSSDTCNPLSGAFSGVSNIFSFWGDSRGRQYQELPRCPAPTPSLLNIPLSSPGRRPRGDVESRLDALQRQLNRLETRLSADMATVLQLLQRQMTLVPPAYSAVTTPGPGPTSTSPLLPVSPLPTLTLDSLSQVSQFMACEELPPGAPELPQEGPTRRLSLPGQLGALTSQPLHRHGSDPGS
Cytochrome P450 2C19 (Homo sapiens), sequence (P33261 whole entry, looked up): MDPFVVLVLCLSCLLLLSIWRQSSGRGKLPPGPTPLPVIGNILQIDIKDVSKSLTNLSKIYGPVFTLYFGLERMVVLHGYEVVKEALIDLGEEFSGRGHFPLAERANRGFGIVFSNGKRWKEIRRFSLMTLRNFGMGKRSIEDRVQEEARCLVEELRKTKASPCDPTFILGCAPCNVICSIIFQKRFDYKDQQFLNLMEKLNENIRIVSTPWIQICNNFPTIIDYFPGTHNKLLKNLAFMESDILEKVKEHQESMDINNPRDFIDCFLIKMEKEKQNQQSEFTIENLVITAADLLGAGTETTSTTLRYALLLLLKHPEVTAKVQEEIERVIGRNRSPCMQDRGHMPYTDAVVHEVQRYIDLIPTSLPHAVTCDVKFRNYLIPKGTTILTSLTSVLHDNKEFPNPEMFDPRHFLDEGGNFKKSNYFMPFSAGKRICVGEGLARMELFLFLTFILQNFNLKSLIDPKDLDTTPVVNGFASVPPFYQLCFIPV
Cytochrome P450 1A2 (Homo sapiens), sequence (P05177 whole entry, looked up): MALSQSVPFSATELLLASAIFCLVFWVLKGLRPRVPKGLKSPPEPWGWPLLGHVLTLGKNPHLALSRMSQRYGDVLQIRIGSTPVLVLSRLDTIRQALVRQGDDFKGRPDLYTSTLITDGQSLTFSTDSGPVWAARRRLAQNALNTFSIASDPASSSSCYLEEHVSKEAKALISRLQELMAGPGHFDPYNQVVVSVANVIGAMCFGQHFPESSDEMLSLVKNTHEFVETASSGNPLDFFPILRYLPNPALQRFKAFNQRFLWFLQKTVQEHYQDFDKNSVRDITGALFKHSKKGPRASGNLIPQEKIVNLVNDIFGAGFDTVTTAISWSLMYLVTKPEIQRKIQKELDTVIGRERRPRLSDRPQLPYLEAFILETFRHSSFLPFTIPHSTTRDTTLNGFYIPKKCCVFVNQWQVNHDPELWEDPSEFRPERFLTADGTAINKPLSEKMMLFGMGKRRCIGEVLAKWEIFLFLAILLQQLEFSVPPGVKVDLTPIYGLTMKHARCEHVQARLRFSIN
Cytochrome P450 3A4 (Homo sapiens), sequence (P08684 whole entry, looked up): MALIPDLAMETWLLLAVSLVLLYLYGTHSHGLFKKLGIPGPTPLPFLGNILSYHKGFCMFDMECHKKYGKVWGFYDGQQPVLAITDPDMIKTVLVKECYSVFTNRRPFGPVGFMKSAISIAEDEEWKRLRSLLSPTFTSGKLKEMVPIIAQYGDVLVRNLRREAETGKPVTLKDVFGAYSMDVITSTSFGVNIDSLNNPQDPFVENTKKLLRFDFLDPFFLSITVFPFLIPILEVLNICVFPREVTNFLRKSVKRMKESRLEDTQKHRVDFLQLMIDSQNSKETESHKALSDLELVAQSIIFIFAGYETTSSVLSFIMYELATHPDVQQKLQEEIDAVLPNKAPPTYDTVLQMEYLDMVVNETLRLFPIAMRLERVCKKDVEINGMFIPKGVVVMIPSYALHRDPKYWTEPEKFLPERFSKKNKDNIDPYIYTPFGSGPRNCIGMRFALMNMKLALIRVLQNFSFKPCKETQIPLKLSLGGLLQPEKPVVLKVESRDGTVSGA
Nuclear receptor subfamily 1 group I member 2 (Homo sapiens), sequence (O75469 whole entry, looked up): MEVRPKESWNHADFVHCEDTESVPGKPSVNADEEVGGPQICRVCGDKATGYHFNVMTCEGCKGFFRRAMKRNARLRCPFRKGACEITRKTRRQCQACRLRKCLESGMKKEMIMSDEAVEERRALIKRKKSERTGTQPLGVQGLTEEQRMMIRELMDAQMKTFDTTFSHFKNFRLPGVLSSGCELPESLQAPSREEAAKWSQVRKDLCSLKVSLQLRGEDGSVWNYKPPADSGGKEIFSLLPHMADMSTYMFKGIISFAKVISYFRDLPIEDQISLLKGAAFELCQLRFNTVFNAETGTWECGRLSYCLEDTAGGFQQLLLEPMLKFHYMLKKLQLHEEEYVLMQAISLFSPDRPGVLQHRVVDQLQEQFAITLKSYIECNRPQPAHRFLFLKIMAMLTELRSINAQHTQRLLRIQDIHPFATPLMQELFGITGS
Nuclear receptor subfamily 1 group I member 2 (Rattus norvegicus), sequence (Q9R1A7 whole entry, looked up): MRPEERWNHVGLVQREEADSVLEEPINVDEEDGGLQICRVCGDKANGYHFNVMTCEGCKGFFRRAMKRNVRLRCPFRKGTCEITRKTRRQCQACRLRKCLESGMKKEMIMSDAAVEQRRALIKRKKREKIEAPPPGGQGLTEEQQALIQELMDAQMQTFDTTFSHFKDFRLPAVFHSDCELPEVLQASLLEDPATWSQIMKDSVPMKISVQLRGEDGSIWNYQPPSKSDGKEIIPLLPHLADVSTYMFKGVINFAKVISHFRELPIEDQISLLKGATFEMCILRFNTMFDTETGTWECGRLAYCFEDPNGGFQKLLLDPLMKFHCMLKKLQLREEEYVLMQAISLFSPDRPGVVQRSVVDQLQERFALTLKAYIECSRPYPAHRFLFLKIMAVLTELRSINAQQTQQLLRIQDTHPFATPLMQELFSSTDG
Cytochrome P450 2C9 (Homo sapiens), sequence (P11712 whole entry, looked up): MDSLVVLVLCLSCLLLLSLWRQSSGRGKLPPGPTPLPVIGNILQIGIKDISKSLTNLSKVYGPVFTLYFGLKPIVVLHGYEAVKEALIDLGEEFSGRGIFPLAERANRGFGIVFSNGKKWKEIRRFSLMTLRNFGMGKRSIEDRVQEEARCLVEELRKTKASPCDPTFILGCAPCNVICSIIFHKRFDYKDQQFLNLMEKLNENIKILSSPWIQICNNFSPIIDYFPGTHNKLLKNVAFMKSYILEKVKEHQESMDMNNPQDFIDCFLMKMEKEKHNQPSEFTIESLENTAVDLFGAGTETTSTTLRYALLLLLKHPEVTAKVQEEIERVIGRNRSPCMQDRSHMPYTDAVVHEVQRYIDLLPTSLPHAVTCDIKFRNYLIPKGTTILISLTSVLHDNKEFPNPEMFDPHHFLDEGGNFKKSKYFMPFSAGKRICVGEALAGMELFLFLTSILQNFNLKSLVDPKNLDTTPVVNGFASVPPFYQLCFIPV

`C=C1C[C@@]23CC[C@H]4[C@@](C)(CCC[C@@]4(C)C(=O)O[C@@H]4O[C@H](CO)[C@@H](O)[C@H](O)[C@H]4O)[C@@H]2CC[C@]1(O[C@@H]1O[C@H](CO)[C@@H](O)[C@H](O[C@@H]2O[C@H](CO)[C@@H](O)[C@H](O)[C@H]2O)[C@H]1O[C@@H]1O[C@H](CO)[C@@H](O)[C@H](O)[C@H]1O)C3`: the Potency entry in [1], in experiment [2], in [3], in experiment [4], in [5] and in [6] was “inactive” each time. Besides, the Potency entry in experiment [7], in experiment [8], in experiment [9], in [10] and in experiment [11] was “inactive” throughout.

For `CC1(C)S[C@@H]2[C@H](NC(=O)C(c3ccccc3)S(=O)(=O)O)C(=O)N2[C@H]1C(=O)O` (stereo partly specified), the Potency entry in [1], in experiment [2], in experiment [3], in experiment [4], in [5] and in experiment [6] was “inactive” each time. Moreover, the Potency result in [7], in experiment [8], in [10] and in experiment [11] was “inactive” each time.

Turning to `O=C(OC(=O)c1ccccc1)c1ccccc1`, the Potency entry in [1], in experiment [2], in experiment [3], in experiment [4], in [5] and in experiment [6] was “inactive” throughout. In addition, the Potency result in experiment [7], in [8], in experiment [10] and in experiment [11] was “inactive” each time.

`Cc1ccco1`: the Potency entry in experiment [1], in experiment [2], in experiment [3], in experiment [4], in [5] and in experiment [7] was “inactive” in each case. Moreover, the Potency result in experiment [8] and in experiment [11] was “inactive” throughout.

Turning to `OC[C@H]1O[C@@H](n2cnc3c(=S)nc[nH]c32)[C@H](O)[C@@H]1O`, the Potency entry in experiment [1], in experiment [2], in [3], in experiment [13], in [14] and in experiment [11] was “inactive” in each case. The Potency in [5] is 11.9 µM (active); in [7], 7.76 µM (active); in [8], 13.8 µM (active). The max activation in experiment [12] is -1.15%.

For the compound `CCC1CO1` (stereo unspecified), the Potency entry in experiment [1], in [2], in experiment [3], in [4], in experiment [5] and in [6] was “inactive” in each case. The Potency result in [7], in [8], in [10] and in experiment [11] was “inactive” in each case.

Regarding `C[C@]12CC[C@@H]3c4ccc(O)cc4CC[C@H]3[C@@H]1CC[C@@H]2OC(=O)CCC1CCCC1`, the Potency in [1] is 61.1 µM (active); in experiment [2], 54.5 µM (active) and 29.8 µM (active); in experiment [3], 43.3 µM (active); in [5], 21.7 µM (active) and 23.7 µM (active); in experiment [8], 17.8 µM (active) and 17.4 µM (active); in experiment [9] it was 17.8 µM (active). In addition, the Potency entry in experiment [4], in experiment [13], in [6], in experiment [10] and in experiment [11] was “inactive” in each case. Besides, the max activation in experiment [12] is 4.34% and -0.252%.

With `CC(=O)N/N=C/c1ccc([N+](=O)[O-])o1`, the Potency result in experiment [1], in experiment [3], in [4], in experiment [13], in experiment [14] and in experiment [7] was “inactive” throughout. Also, the Potency result in experiment [8], in experiment [10] and in experiment [11] was “inactive” each time. Also, in experiment [2], the Potency was 29.8 µM (active). Further, the max activation in experiment [12] was -3.83%.

Take `O=C=Nc1ccc(Cl)c(Cl)c1`: the Potency entry in [1], in [2], in experiment [3], in [4] and in [7] was “inactive” in each case. For the same compound, the Potency in experiment [5] is 26.9 µM (active); in [8], 39.3 µM (active); in experiment [9] it was 35 µM (active); in experiment [11], 31.2 µM (active).
